A number with no mark means an inactive call.
Tested on: Meloidogyne hapla J2
Assay: proportion of mobile M. hapla J2 relative to DMSO control (fraction of DMSO control); higher = more viable, less nematicidal, active = 0.7 or less
Conditions: 60 µM; 5 days; temperature: 20 °C
In short: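 About 25 M. hapla J2 were placed in each well of a 96-well plate in distilled water, and compound was pinned in to a final 60 µM with 0.6% v/v DMSO. The sealed plates were shaken at 200 rpm at 20 °C for 5 days, after which 2 µL of 1 M NaOH went into each well. Mobility was then scored under the microscope and divided by the mean value from DMSO-only wells on the same plate. Each plate held eight such DMSO wells, and two biological replicates were averaged.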

Row | Compound | proportion of mobile M. hapla J2
1 | C=CCSc1nnc(-c2ccc(Br)cc2)o1 | 0.591 (active)
2 | Cc1ccccc1-c1nc(-c2ccccc2Cl)no1 | 0.985
3 | CC(C)C(=O)Nc1ccccc1-c1nc(-c2cccnc2)no1 | 0.935
4 | Clc1ccc(CSc2nnc(-c3ccccc3)o2)c(Cl)c1 | 1.03
5 | COC(=O)c1ccc(Cl)c(NC(=O)CSc2nnc(-c3ccc(Cl)cc3)o2)c1 | 0.77
6 | COc1nc(-c2ccccc2)ccc1-c1noc(C(C)C)n1 | 0.776
7 | c1ccc(COc2cccc(-c3nc(-c4ccncc4)no3)c2)cc1 | 0.915
8 | C=CCOc1ccc(-c2nc(-c3cccnc3)no2)cc1 | 0.965
9 | Clc1cccc(-c2nc(-c3cccnc3)no2)c1 | 0.312 (active)
10 | O=C(CSc1nnc(-c2ccncc2)o1)Nc1ccc(Cl)cc1Cl | 0.57 (active)
11 | FC(F)(F)c1ccc(-c2noc(-c3ccccc3Cl)n2)cc1 | 1.04
12 | COc1cccc(-c2noc(COc3ccccc3C)n2)c1 | 0.861
13 | c1coc(-c2nc(-c3cccs3)no2)c1 | 1.01
14 | Cc1cccc(-c2nc(-c3ccc(Br)cc3)no2)c1 | 1.01
15 | CCOC(=O)c1c(NC(=O)CSc2nnc(-c3ccc(Cl)cc3)o2)sc(C(C)=O)c1C | 0.809
16 | O=C(CSc1nnc(-c2ccccc2Cl)o1)Nc1ccccn1 | 0.946
17 | CCOc1ccc(-c2nc(-c3cccnc3)no2)cc1OCC | 0.906
18 | COc1cccc(CSc2nnc(-c3ccco3)n2C)c1 | 0.965
19 | CCCCc1ccc(-c2nc(-c3cccnc3)no2)cc1 | 0.977

Tested on: Caenorhabditis elegans dauer (daf-2(e1370))
Assay: proportion of mobile C. elegans dauer larvae relative to DMSO control (fraction of DMSO control); higher = more viable, less nematicidal, active = 0.63 or less; extreme values may be limits of the assay
Conditions: 60 µM; 5 days; temperature: 20 °C
In short: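 The proportion of mobile worms, relative to DMSO wells, was scored by dissection microscope and averaged over two biological replicates. Worms were C. elegans dauers, about 20 per well in liquid NGM in 96-well plates, generated from synchronized larvae on MYOB plates with E. coli OP50 at 25 °C for 48 h. They were treated with compound pinned to 60 µM final (0.6% v/v DMSO) and kept in sealed plates shaken at 200 rpm for 5 days at 20 °C.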

Row | Compound | proportion of mobile C. elegans dauer larvae
20 | CCOc1nc(-c2ccccc2)ccc1-c1noc(-c2cccc(C)c2)n1 | 1
21 | Clc1cccc(-c2nc(-c3ccncc3)no2)c1 | 1
22 | Cc1c(C(=O)CSc2nnc(-c3ccccc3)o2)c2ccccc2n1C | 1
23 | COc1ccccc1-c1nc(-c2ccc(Cl)cc2Cl)no1 | 1
24 | COc1ccccc1-c1nc(-c2ccc(C)cc2)no1 | 1
25 | CCN(C(=O)CSc1nnc(-c2ccncc2)o1)c1ccccc1 | 1
26 | Cc1ccc(OCc2nc(-c3ccncc3)no2)cc1C | 1
27 | c1ccc(-c2noc(-c3cccs3)n2)cc1 [tioxazafen] | 0 (active)
28 | O=C(Nc1cccc(-c2noc(-c3cccnc3)n2)c1)c1cccs1 | 1
29 | COc1ccc(-c2noc(COc3ccc(C)cc3Br)n2)cc1 | 1
30 | O=C(CSc1nnc(-c2ccco2)o1)Nc1ccccc1F | 1
31 | Brc1ccc(-c2noc(-c3cccs3)n2)o1 | 0.5 (active)
32 | COc1ccccc1CC(=O)Nc1ccc(-c2noc(-c3ccccc3C)n2)cc1 | 1
33 | Brc1ccc(-c2noc(-c3ccco3)n2)cc1 | 0 (active)
34 | Cc1ccccc1-c1noc(-c2ccc(F)cc2)n1 | 1
35 | Cc1ccc(OCc2nc(-c3ccc(Cl)cc3)no2)cc1C | 1
36 | Cc1ccc(-c2noc(-c3cccc(Br)c3)n2)cc1 | 1

Row | Compound | proportion of mobile C. elegans dauer larvae
37 | Clc1cc(Cl)c(OCc2nc(-c3ccncc3)no2)cc1Cl | 1
38 | Cc1ccc(OCc2nc(-c3ccc(Br)o3)no2)cc1C | 1
39 | C=CCSc1nnc(-c2ccc(Br)cc2)o1 | 1
40 | Cc1ccccc1-c1nc(-c2ccccc2Cl)no1 | 1
41 | CC(C)C(=O)Nc1ccccc1-c1nc(-c2cccnc2)no1 | 1
42 | Clc1ccc(CSc2nnc(-c3ccccc3)o2)c(Cl)c1 | 1
43 | COC(=O)c1ccc(Cl)c(NC(=O)CSc2nnc(-c3ccc(Cl)cc3)o2)c1 | 1
44 | COc1nc(-c2ccccc2)ccc1-c1noc(C(C)C)n1 | 1
45 | c1ccc(COc2cccc(-c3nc(-c4ccncc4)no3)c2)cc1 | 1
46 | C=CCOc1ccc(-c2nc(-c3cccnc3)no2)cc1 | 0.5 (active)
47 | Clc1cccc(-c2nc(-c3cccnc3)no2)c1 | 1
48 | O=C(CSc1nnc(-c2ccncc2)o1)Nc1ccc(Cl)cc1Cl | 1
49 | FC(F)(F)c1ccc(-c2noc(-c3ccccc3Cl)n2)cc1 | 1
50 | COc1cccc(-c2noc(COc3ccccc3C)n2)c1 | 1
51 | c1coc(-c2nc(-c3cccs3)no2)c1 | 1
52 | Cc1cccc(-c2nc(-c3ccc(Br)cc3)no2)c1 | 1
53 | CCOC(=O)c1c(NC(=O)CSc2nnc(-c3ccc(Cl)cc3)o2)sc(C(C)=O)c1C | 1
